Source: PubChem
Shown is part of a subset that was picked to be rich in hits.
GluA2 TARP mod: modulators of GluA2-stargazin AMPA receptor complexes, primary screen, cell-based, membrane potential dye | Voltage-dependent calcium channel gamma-2 subunit (Mus musculus) + Glutamate receptor 2 … | HEK293 GluA2+stargazin, membrane potential dye (FDSS), glutamate EC50; hits were called plate by plate, in both directions | calls only at 30 µM | 40,000 compounds, 3.5% hits;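 active = any of four per-well response measures lying three or more SD from its plate-wide compound average, in either direction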
GIRK2 activator: activators of NPY4-receptor-primed GIRK2 channels, summary, cell-based, HEK293, thallium flux | AID 1259324, 2017 | activation (% efficacy), % for hits at 37.5 µM | G protein-activated inward rectifier potassium channel 2 (Homo sapiens), P48051 | HEK293 GIRK2/NPY4 cells, thallium flux fluorescence | 34,000 tested, under 10 active;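 active = primary screen hit, no activity in plain HEK293 cells, and in GIRK2-only cells above 5% efficacy rising with concentration; inactive = the rest, including fluorescent compounds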;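 also: efficacy is normalized control-subtracted fluorescence 15 s after thallium addition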
Target sequence (P48051 whole entry, looked up): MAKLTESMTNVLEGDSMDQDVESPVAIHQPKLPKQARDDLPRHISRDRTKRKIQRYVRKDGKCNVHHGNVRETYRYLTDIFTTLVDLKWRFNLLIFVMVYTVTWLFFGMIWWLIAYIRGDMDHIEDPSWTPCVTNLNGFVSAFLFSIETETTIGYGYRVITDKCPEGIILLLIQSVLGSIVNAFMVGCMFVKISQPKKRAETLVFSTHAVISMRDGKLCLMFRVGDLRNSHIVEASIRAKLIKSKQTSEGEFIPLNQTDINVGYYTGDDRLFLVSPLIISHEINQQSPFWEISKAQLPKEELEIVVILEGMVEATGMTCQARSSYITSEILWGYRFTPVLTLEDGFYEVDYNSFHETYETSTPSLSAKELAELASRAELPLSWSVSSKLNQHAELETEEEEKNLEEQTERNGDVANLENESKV
* hit, by the source's call; i = inactive; nt = no result shown; + = active, no number; ! = repeats disagree.

SMILES	GluA2 TARP mod	GIRK2 activator
CCCCN(C(=O)c1cc2c(=O)n(C)c(=O)n(C)c2s1)c1ccccc1	+	i
CCOC(=O)c1ccc2nc(NC(=O)c3ccn(C)n3)sc2c1	+	i
COc1ccc(CCC(=O)NCC(O)c2ccc(C(F)(F)F)cc2)cc1 (stereo not drawn)	nt	i
CCc1ccc(OCCOCC(O)CN2CCN(Cc3ccc4c(c3)OCO4)CC2)cc1 (stereo not drawn)	+	nt
COc1ccccc1C(=O)Nc1sc(SCC(N)=O)nc1-c1ccccc1	+	i
O=C(O)c1ccccc1SC1CC(=O)N(c2ccc(OC(F)(F)F)cc2)C1=O (stereo not drawn)	i	nt
O=c1nc(SCc2ccc(Br)cc2)c2c(n1CC1CCCO1)CCCC2 (stereo not drawn)	+	i
O=C(CN1C(=O)c2ccccc2S1(=O)=O)Nc1ccccc1S	i	i
CCCNC(=O)CSc1cc(N2CCOCC2)ncn1	i	i
COc1cc(NC(=O)CCc2csc(NC(=O)c3ccccc3)n2)cc(OC)c1OC	i	i
CCSc1ccccc1C(=O)NC1CNC(=O)C1 (stereo not drawn)	i	nt
CCOC(=O)N1CCc2nc(NC(C)=O)sc2C1	i	i
Cn1c(=O)c(C(=O)Nc2ccc(S(N)(=O)=O)cc2)cc2cccnc21	+	i
COc1ccc(-c2ccc(=O)n(CCCC(=O)N3CCc4ccccc43)n2)cc1OC	i	i
CC(C)(C)NC(=O)N1CCC(CNC(=O)c2cc(-c3ccccc3)on2)CC1	i	i
COc1cccc(C(=O)CSc2cc(N3CCOCC3)ncn2)c1	i	i
Cn1c(=O)c2c(nc(N3CCCCCC3)n2CC(O)COc2ccccc2)n(C)c1=O (stereo not drawn)	i	nt
NC(=O)c1ccc(NC(=O)CN2C(=O)c3ccccc3S2(=O)=O)cc1	i	i
Cn1cccc1C(CNC(=O)c1ccc(F)cc1)N1CCOCC1 (stereo not drawn)	+	i
CC(c1ccccc1)n1c(N2CCCC2)nc2c1c(=O)n(C)c(=O)n2C (stereo not drawn)	i	i
COCC(=O)N1CCCc2ccc(NC(=O)CN3C(=O)CCC3=O)cc21	i	i
CCC(=O)Nc1nc2ccc([N+](=O)[O-])cc2s1	+	i
O=C(CSc1nc(-c2ccccc2)[nH]c1S(=O)(=O)c1ccccc1)NC1CCCC1	i	i
CC(C)NC(=O)c1ccc2c(=O)n(Cc3ccccc3)c3nnc(SCC(N)=O)n3c2c1	+	i
Cc1ccc(NC(=O)c2ccc(=O)n(Cc3cccc([N+](=O)[O-])c3)c2)cc1C	i	i
SMILES	GluA2 TARP mod	GIRK2 activator
CCCOc1ccc(S(=O)(=O)Nc2ccc3c(c2)NC(=O)C(C)(C)CO3)cc1	+	nt
COc1ccc(S(=O)(=O)N2CCN=C2SCc2ccccc2F)cc1	+	nt
O=C(Nc1cccnc1)C1CCN(c2ccc(-c3ccc(Cl)cc3)nn2)CC1	+	i
CCOC(=O)C(CC)n1cnc2sc(C(=O)OC(C)C)c(C)c2c1=O (stereo not drawn)	i	nt
COc1ccc(Cl)cc1S(=O)(=O)Nc1ccc2c(c1)N(C(=O)C(C)(C)C)CC2	+	i
COc1ccc(CCNC(=O)C(=O)NCCC2CCCCN2S(=O)(=O)c2ccc(C)cc2)cc1 (stereo not drawn)	i	nt
CCN(CC)CCSc1ccc(-c2ccc3c(c2)OCO3)nn1	i	i
CCC(=O)Nc1ccc(SCC(=O)Nc2cc(C(F)(F)F)ccc2OC)nn1	nt	i
O=C(Nc1nc2ccc([N+](=O)[O-])cc2s1)c1ccc(=O)n(Cc2c(F)cccc2Cl)c1	+	i
COc1ccc(F)cc1CN1CCN(c2cc(C)nc3c4c(C)cc(C)nc4nn23)CC1	+	i
N#Cc1ccccc1NC(=O)CCCS(=O)(=O)c1ccccc1	i	i
COc1cc(C)ccc1OCC(=O)N1CCN(c2ccc3nncn3n2)CC1	i	i
Cc1nc(NCc2ccccc2)sc1C(=O)NCc1ccccc1Cl	i	i
CCOc1cn(-c2ccc(F)cc2)nc1C(=O)NCCc1ccc(F)cc1	i	i
Cc1ccc(C)c(CN2C(=O)N(c3ccccc3)C3CS(=O)(=O)CC32)c1 (stereo not drawn)	i	nt
O=C(Nn1cnc2c(cnn2-c2cccc(Cl)c2)c1=O)c1ccc(Br)cc1	i	i
CN(C)C(=O)Cc1ccc(NC(=O)CSCc2ccccc2)cc1	i	i
CCOC(=O)c1ccccc1NC(=O)CN1CCCN(Cc2cc(C)ccc2C)S1(=O)=O	+	i
CCN(CC)c1cc(C)nc(Nc2ccc(NC(=O)C(C)(C)C)cc2)n1	+	i
Cn1nc(NC(=O)c2cc3ccccc3oc2=O)c2c1NC(=O)CC2c1cccs1 (stereo not drawn)	i	i
COC(=O)c1ccc(NC(=O)C(=O)NCCOc2ccc(F)cc2)cc1	i	i
